From ChEMBL document CHEMBL3988442, “University of Dundee, Small-Polar-MMV Screening Library” (2021)
In all, about 48,000 compounds went through this assay and about 13,000 (27%) showed an effect of 50% or more. This is one part of the list.

Tested on: Wolbachia pipientis
Assay: Anti-Wolbachia Cell-Based Screen
Format: functional
Design: scale not given: in the data most compounds retested in dose-response had high values
Conditions: 5 µM

SMILES | Percent Effect [%]
CN1CC(=O)N(c2ccsc2)CC12CCN(Cc1nccn1C)C2 (stereo not given) | 2.996
Cc1cnc(C(=O)N2CCCC(c3c(C)c(=O)nc4n3CCC4)C2)cn1.Cl (stereo not given) | 99.49
CC(C)Cc1nnc(NCc2ccsc2)o1 | -5.765
CN(C)c1cc2c(nn1)CCN(C(=O)c1cc3ccccc3[nH]c1=O)C2 | 4.124
CCc1nccn1-c1cccc(C2CCCN2S(=O)(=O)N(C)C)n1 (stereo not given) | 103.4
O=C(NCc1ccco1)N1CCCCC1c1nc(-c2ccncc2)no1 (stereo not given) | 87.86
Cc1ccc(C)c(C(O)CN(C)Cc2nnc3ccccn23)c1 (stereo not given) | -3.237
O=C(c1cc[nH]n1)N1CCc2ncnc(NCc3ccccn3)c2CC1 | -6.382
COc1ncc(NCc2csc(-c3ccco3)n2)cc1C(N)=O | -5.121
OC(CN1CCOCC1)c1ccc(OC(F)(F)F)cc1 (stereo not given) | -7.461
CCN(CCCNC(=O)c1cc2cccc(F)c2o1)S(C)(=O)=O | 13.88
O=C(NCc1ccncc1)N1CCSCC1CCO (stereo not given) | -7.144
CCC(C)(C)NC(=O)c1scnc1Cl | 6.107
Cc1noc(C)c1C(C)NC(=O)N1CCC(NC(=O)c2ccsc2)CC1 (stereo not given) | -3.825
c1cnnc(NCC2CN(CCn3cccn3)CCO2)c1 (stereo not given) | -18.13
CC(NC(=O)N1CCc2ccccc2C1)c1nncn1C (stereo not given) | -2.02
COc1ccc(-c2cnc(N(C)C)nc2C2CNCCO2)cc1.Cl (stereo not given) | 76.7
CCOCC(=O)Nc1ncn(Cc2cccc(Br)c2)n1 | 5.844
COc1cc(OC)cc(C(=O)NCC(c2cccn2C)N2CCCC2)c1 (stereo not given) | 93.86
O=C(N1CCC(Oc2ccncc2)C1)C1(c2ccc(F)cc2)CC1 (stereo not given) | -3.796
CCc1nc(CN2CCCC(N(C)CCn3cncn3)C2)no1 (stereo not given) | 8.167
C[C@]1(O)CCN(Cc2cccnc2)C[C@@H]1Oc1cccc(F)c1 | 99
N#Cc1ccc(NCc2cccc(COC3CCOCC3)c2)nc1 | -4.004
CCC(CC)c1cc(CNC(=O)N2CCC(n3cncn3)CC2)on1 | -7.222
Cn1c(CN2CCC(OCc3cccnc3)CC2)cc2ccccc21 | -15.6
COCCN1CCCC2(CCN(c3cc(C)c(C#N)c(C)n3)C2)C1=O (stereo not given) | 99.04
Cc1nc(N2CCCC2)nc2c1CN(C(C)C)CC2.O=C(O)C(F)(F)F | -22.93
O=C(Cn1nnn(-c2cccs2)c1=O)N(CC1CCOC1)C1CC1 (stereo not given) | -6.322
N#Cc1ccc(CN2CCCCC2Cn2cncn2)c(F)c1 (stereo not given) | -2.215
Cc1nc(C2CCCN(C(=O)C(C)(C)n3cc(Cl)cn3)C2)no1 (stereo not given) | -4.996
